# Rows were chosen to be rich in hits. Some 1.2% of all compounds tested hit in one or more screens of this group.
# MEP2-GFP yeast = modulators of MEP2-GFP levels in yeast, primary screen, S. cerevisiae, multiplex flow cytometry, MLPCN library | GFP response vs DMSO, % at 10 µM | 330,000 tested, 0.51% active | S. cerevisiae MEP2-GFP strain, 3 h; 100% = DMSO control level;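 active = GFP response versus DMSO above a set limit, roughly screen mean plus 3 SD, cut at about 180% in these data; inconclusive = fewer than 70 cells counted for a yeast strain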;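 also: median GFP fluorescence of the barcode-gated MEP2-GFP cells per well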
# LAP4 TOR yeast = modulators of LAP4-GFP expression in yeast, primary screen, S. cerevisiae, multiplex flow cytometry, MLPCN library. 3 h; median GFP as percent of DMSO wells. GFP response vs DMSO, % at 10 µM. 320,000 tested, 0.34% active. AID 2023, 2009;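 active = GFP response vs DMSO above a set limit, about the screen mean plus 3 SD, cut at about 150% in these data; inconclusive = under 70 cell events counted for the yeast strain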
# CIT2-GFP yeast = modulators of CIT2-GFP expression in yeast, primary screen, S. cerevisiae, GFP fusion, multiplex flow cytometry, MLPCN library; S. cerevisiae CIT2-GFP strain, 3 h; 100 means same as DMSO wells; GFP response vs DMSO, % at 10 µM; 320,000 tested, 0.065% active; AID 2029, 2009;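 active = GFP response relative to DMSO above a set limit, near the screen mean plus 3 SD, cut at about 150% in these data; inconclusive = Fewer than 70 cells measured for a yeast strain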;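 also: ratio of well median GFP fluorescence to mean of DMSO wells on the plate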
# RPL19A TOR yeast = RPL19A-GFP expression modulators in yeast, primary screen, cell-based, S. cerevisiae, multiplex flow cytometry, MLPCN. S. cerevisiae RPL19A-GFP strain, 3 h; stronger effect = lower value. 330,000 tested, 0.3% active. AID 2025, 2009. percent response vs DMSO, % at 10 µM;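 active = percent response vs DMSO below 50%; inconclusive = fewer than 70 events counted for the yeast strain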;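 also: median channel GFP fluorescence of the barcoded RPL19A-GFP strain; ratio of sample median GFP to plate DMSO average so 100% = DMSO; lower means less RPL19A-GFP as with rapamycin TOR inhibition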
# AGP1 TOR yeast = modulators of AGP1-GFP expression in yeast TOR pathway, primary screen, cell-based, multiplex flow cytometry, S. cerevisiae, MLPCN library | AID 2066, 2009 | GFP response vs DMSO, % at 10 µM | 320,000 tested, 0.02% active | 3 h; GFP as percent of DMSO wells;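 active = GFP response relative to DMSO above a set limit, near screen average plus 3 SD, cut at about 150% in these data; inconclusive = fewer than 70 cells counted for the yeast strain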;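 also: median GFP channel fluorescence of the gated AGP1 strain per well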
# Pemphigus Ab inh = inhibitors of pemphigus antibody binding to DSG3, primary screen, biochemical, bead-based, flow cytometry, scFv-GFP; Desmoglein-3 (Homo sapiens), P32926; DSG3-coupled beads, scFv-anti-DSG3-GFP binding; stronger effect = lower value; binding (percent of control), % at 10 µM; 310,000 tested, 0.48% active; AID 588358, 2011;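 active = binding more than 3 SD below its plate's average and above zero; inconclusive = below that plate limit but binding exactly zero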;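 also: hits lower antibody fragment binding to DSG3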
# * hit, by the source's call; ? = inconclusive; · = no result given; [ ] = another dose, or the depositor's remark.
SMILES,MEP2-GFP yeast,LAP4 TOR yeast,CIT2-GFP yeast,RPL19A TOR yeast,AGP1 TOR yeast,Pemphigus Ab inh
CCOC(=O)Cc1c(C)c2c(C)[nH]nc2oc1=O,328*[may fluoresce violet],90,?,23*[may fluoresce violet],?,101
Cn1c(O)c(N=NC(=O)CNC(=O)c2ccccc2)c2cc(Br)ccc21,95,95,95,96,96,·
Cc1nnc(N2CCC(C(=O)N3CCCCC3)CC2)c2nn(-c3ccc(Cl)cc3)c(C)c12,115,96,99,97,95,102
O=C(Cn1cnc2c(nnn2-c2cccc(F)c2)c1=O)Nc1ccc2c(c1)OCCO2,106,107,103,105,101,·
Cc1cccc(CSCc2ccc(C(=O)O)o2)c1,99,99,97,100,92,106
CC1=CN2C(=NC(=O)CC2(C)C(=O)N(CC(=O)NC2CCCC2)c2ccccc2C)C=C1 (configuration not stated),285*[may fluoresce violet],91,·,36*[may fluoresce violet],?,·
O=C(CN1C(=O)NC(c2ccccc2)(c2ccccc2)C1=O)Nc1ccc(N2CCOCC2)cc1,108,98,104,100,104,124
CCc1ccccc1NC(=O)COC(=O)C1C2CC3OC(=O)C1C3C2 (configuration not stated),754*[may fluoresce violet],101,?,49*[may fluoresce violet],24,100
N#Cc1cccn1-c1nccc(-c2cccs2)n1,97,87,99,105,96,101
O=C(CN1C(=O)S/C(=C\c2cccc(Cl)c2)C1=O)NCCCn1ccnc1,707*[may fluoresce violet],110,?,50*[may fluoresce violet],?,96
Cc1cc(/C=N/NC(=O)c2ccc(O)cc2)c(C)n1CC(C)C,102,98,100,99,105,97
CC1=CC(C)[C@H](/C=N/n2c(=O)[nH]c3c([nH]c4ccc(C)cc43)c2=O)C(C)C1 (some centres not stated),266*[may fluoresce violet],73,?,44*[may fluoresce violet],?,114
Cc1cc(C)nc(/N=c2/ssnc2Cl)c1,102,188*,77,81,100,104
O=C(c1ccc(S(=O)(=O)Nc2ccccc2)cc1)N1CCOCC1,102,96,95,100,98,·
COc1ccc(NS(=O)(=O)c2cc(C)ccc2C)cc1,98,106,92,94,·,103
O=C(COC(=O)CNC(=O)c1ccccc1)Nc1ccc(Cl)cc1C(F)(F)F,97,111,92,97,102,98
COc1cc(C(C(=O)NC(C)(C)C)N(C(=O)CNC(=O)c2cccs2)c2cccnc2)cc(OC)c1OC (configuration not stated),95,90,98,96,94,·
CC(C)(C)Nc1nc(Cl)nc(NC2CCCCC2)n1,171,74,?,42*[may fluoresce violet],?,100
Cc1nc(-c2ccc3c(c2)OCCO3)cs1,99,95,105,100,97,82
O=C(COc1cccnc1[N+](=O)[O-])Nc1cc(S(=O)(=O)N2CCCCC2)ccc1Cl,105,112,105,106,115,85*
N#Cc1cncc(-c2ccc3c(c2)OCCOCCOCCOCCOCCO3)n1,233*[may fluoresce violet],102,?,25*[may fluoresce violet],?,107
CCNC(=O)C(C)Sc1ccc(Cl)cc1 (configuration not stated),351*[may fluoresce violet],88,?,48*[may fluoresce violet],?,73
COc1ccc(CN(C(=O)c2snc(C(N)=O)c2N)C(C(=O)NC2CCCC2)c2cc(OC)ccc2OC)cc1 (configuration not stated),302*[may fluoresce violet],74,?,41*[may fluoresce violet],?,·
O=[N+]([O-])c1ccc(O)c2cccnc12,99,100,111,99,105,98
CCOc1ccccc1C(=O)Nc1cc(C(=O)NCCc2ccccc2)ccc1Cl,101,103,104,98,99,79*
